For 19 sequences, sensor-assay potency score (higher = more potent) results are on record in the OligoGym collection.
Also: reference of the scale not given here.

One assay concerns the target IBTK. Put plainly: pooled miR-30 sensor sort-seq; sequence = guide strand. The following applies: shRNA.
TTATCTTGAATATACAGACTAA registered a sensor-assay potency score (higher = more potent) of -0.465. Still for that read-out and setting: to TTGCACTATACATTGCTGCAAA belongs -0.722; to TCTTCTTGCACTGATAGTCTGC, -0.142.

Regarding TAATACAACAGTATGATCCTTA, the sensor-assay potency score (higher = more potent) worked out at 1.02. On the same count and under the same terms, to TAACACAGACTGTAGCTCCATC belongs -0.515. Same read-out and setting: the same measure for TAGCATAGCAGCATTCTTCAGG: -0.0417. For the sequence TTGAGCTTGATTACTTTTGTAA, the sensor-assay potency score (higher = more potent) amounted to 0.24. The same measure, in the same setting: to TAAACTGTAAACAAGACAGTTT belongs -0.0719; to TAAACAGCTTCTCTAGTCCATA, -1.24; to TTCTTGAACATAGTTTCCGAAT, -1.25.

The sequence TAAGCCAATCTAACACTCCTTT displayed a sensor-assay potency score (higher = more potent) of 0.0727. Still for that read-out and setting: the same measure for TTTGCTTTCTTGAACATAGTTT: -0.494.

A further assay has as its target ICAM4. The assay is described as above. Particulars: shRNA.
In turn, TAGCCCACCGGGAACACTGTAG showed a sensor-assay potency score (higher = more potent) of -0.579. On the same count and under the same terms, the same measure for TTGTAGGCGGTGATCCTGGAGG: -1.08.

For TAGGCGGTGATCCTGGAGGTGG, the sensor-assay potency score (higher = more potent) was -1.35.

Consider TTGAGCTGCACTGACTTCCCCG, for which the sensor-assay potency score (higher = more potent) amounted to 0.304. The same measure, in the same setting: to TGCACAGCCACGAACTCCGGGC belongs -1.29; to TTTTCCTGCGCAGGTCACGAGG, -1.77; to TCGTAGGTCAAGGTCACGTTGG, -0.884.
